From PubChem BioAssay (NCATS)
Inconclusive results are not listed. Activity calls are given as the source filed them. The call rests on the fitted dose curve; in most records, active means well fitted cell-killing curve with a large enough effect; inconclusive means small, poorly fitted or top-dose-only effect; inactive means flat fitted curve, though single readings scatter.

Assay: qHTS of pediatric cancer cell lines to identify multiple opportunities for drug repurposing: Confirmatory screen for BT-12 cells (AID 1347112);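 further: viability read after 48 h of compound exposure; nearly all actives have a fitted effect of over 55% in size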
Conditions: BT-12 rhabdoid tumor cells, viability; series mostly up to 45.9 µM; activity change, negative = cytotoxic: at the top concentration
Description: Drug repurposing or repositioning has been offered as a strategy for drug development in oncology programs. This approach has special potential for childhood cancers and other rare or orphan diseases, where the expected return on new drug development has been a disincentive to pharmaceuticals.
In this project we exploit the poly-pharmacology of drugs to discover new indications via phenotypic screening of a panel of 19 well-characterized cell lines derived from solid tumors seen in children and adolescents. The goal is to identify approved drugs with previously unrecognized anticancer properties that has the potential to reveal new mechanisms and biological processes involved in carcinogenesis or drug resistance. We employed a titration-based paradigm (quantitative high-throughput screening or qHTS), where all compounds were tested at multiple concentrations for their effect on cell viability. Concentration-response curves (CRCs) were derived directly from the primary screen, and both potency and efficacy values were used to identify compounds with robust bioactivity profiles. We screened the NIH Chemical Genomics Center (NCGC) Pharmaceutical Collection (NPC) and Mechanism Interrogation Plate (MIPE) small molecule collections of approved and investigational compounds against these cell lines; and measured metabolically active cells after 48 hours of compound treatment as a proxy for cell viability.
Assay Submitter: Nathalia J. Martinez, National Center for Advancing Translational Sciences, National Institutes of Health, Rockville, MD, USA; email: natalia.martinez@nih.gov
[1] Shen, M et al. Quantitative high-throughput phenotypic screening of pediatric cancer cell lines identifies multiple opportunities for drug repurposing. Oncotarget 2017 Dec 19;9(4):4758-4772. PMID 29435139.
The cells were obtained from University of North Carolina (UNC), Pediatric Preclinical Testing Program (PPT), and Coriell Institute (CI).
qHTS cell viability assay:
Cells were assayed in growth media at a density of 500-1,000 cells/well. Five microliters of cells were dispensed into 1,536-well, white, solid-bottom, TC-treated plates (Greiner Bio One) using a multidrop dispenser and incubated at 37 degrees C, 5% CO2, under a humidified atmosphere for 5 hours. Twenty-three nanoliters of compounds and controls (neutral control DMSO or positive control bortezomib at final concentration of 2.3 µM) were subsequently transferred by Kalypsys pintool. For primary screens, the MIPE collection was tested at 11-point dilutions (final concentrations range from 0.78 nM to 46 µM) and the NPC collection at 8-point dilutions (final concentrations range from 0.59 nM to 46 µM). Compounds tested in follow-up screens were assayed at 11-point dilutions. Cells were incubated for 48 hours, followed by addition of 3 µL of CellTiter-Glo (Promega). After a 15 min incubation at room temperature, samples were analyzed for luminescence intensity using a ViewLux High-throughput CCD imager equipped with clear filters.
On the % scale 0 is the no-effect control and ±100 the full control effect; potency means the concentration at half of the fitted maximal effect.

SMILES | activity change, negative = cytotoxic | Potency
CC[C@@H]1C(=O)N(C)c2cnc(Nc3ccc(C(=O)NC4CCC(N5CCN(CC6CC6)CC5)CC4)cc3OC)nc2N1C(C)C (stereo not given in full) | -8.34% (inactive) | –
COc1cccc(Nc2c(C(N)=O)cnc3c(C)cc(S(=O)(=O)c4cccc(C(=O)N(C)C)c4)cc23)c1 | 10.2% [at 29.6 µM] (inactive) | –
COc1ccc(-c2cc3c(C)nc(N)nc3n(C3CCC(OCCO)CC3)c2=O)cn1 (stereo not given) | -1.4% (inactive) | –
CNC(=O)CN1CCC(Oc2cc3c(Nc4cccc(Cl)c4F)ncnc3cc2OC)CC1 | -19.7% (inactive) | –
CC(=O)OCC(=O)[C@@]1(O)[C@H](C)C[C@H]2[C@@H]3C=C(C)C4=Cc5c(cnn5-c5ccccc5)C[C@]4(C)[C@@H]3[C@@H](O)C[C@@]21C | – | 32.9 µM (active)
CN1CC[C@@H](c2c(O)cc(O)c3c(=O)cc(-c4ccccc4Cl)oc23)[C@@H](O)C1 | – | 0.737 µM (active)
CCOc1cc2ncc(C#N)c(Nc3ccc(F)c(Cl)c3)c2cc1NC(=O)C=CCN(C)C | – | 0.208 µM (active)
Cc1ccc(C(=O)Nc2ccc(CN3CCN(C)CC3)c(C(F)(F)F)c2)cc1C#Cc1cnc2cccnn12 | – | 8.27 µM (active)
NC(=O)c1cccc2cn(-c3ccc([C@@H]4CCCNC4)cc3)nc12 | -9.69% (inactive) | –
O=C(NC1CCNCC1)c1[nH]ncc1NC(=O)c1c(Cl)cccc1Cl | – | 3.02 µM (active)
CC(NCc1ccc2c(c1)nc(NC(=O)c1ccc(-c3cn[nH]c3)s1)n2CC(C)(C)O)C(C)(C)C (stereo not given) | – | 0.928 µM (active)
CN1CCN(Cc2ccc(NC(=O)Nc3ccc(Oc4cc(NC(=O)C5CC5)ncn4)cc3)cc2C(F)(F)F)CC1 | – | 0.465 µM (active)
COc1cccc(-c2ccc(NC(=O)C3=C(C(=O)O)CCC3)c(F)c2)c1 | -16.8% (inactive) | –
Cc1cnc(-c2cnc(NCCNc3ccc(C#N)cn3)nc2-c2ccc(Cl)cc2Cl)[nH]1 | 1.39% (inactive) | –
O=C(C=Cc1cccc(S(=O)(=O)Nc2ccccc2)c1)NO | – | 38 µM (active)
Cc1c(NC(=O)OC[C@@H]2COCCN2)cn2ncnc(Nc3ccc4c(cnn4Cc4cccc(F)c4)c3)c12 | – | 26.1 µM (active)
CN(C)CCCN=c1c2ccccc2n(C)c2[nH]c(=O)n(C)c(=O)c12 | – | 23.3 µM (active)
CC[C@@H]1C(=O)N(C)c2cnc(Nc3ccc(C(=O)NC4CCN(C)CC4)cc3OC)nc2N1C1CCCC1 | – | 16.5 µM (active)
Cc1[nH]nc2ccc(-c3cncc(OC[C@@H](N)Cc4ccccc4)c3)cc12 | – | 9.27 µM (active)
COc1cccc2c(NCc3ccccc3)nc(-n3c(N)nc4ccccc43)nc12 | – | 13.1 µM (active)

SMILES | activity change, negative = cytotoxic | Potency
O=C(Nc1cn[nH]c1-c1nc2ccc(CN3CCOCC3)cc2[nH]1)NC1CC1 | -4.23% (inactive) | –
CN(C)Cc1c(C(=O)NCCOc2ccc(C(=O)NO)cc2)oc2ccccc12 | – | 8.27 µM (active)
CC(C)c1nn(-c2c(Cl)cccc2Cl)c2nc(Cc3ccc(OCCO)cc3)[nH]c(=O)c12 | – | 0.0827 µM (active)
Cc1c(Cn2c(C)nc3c(C(=O)O)cc(N4CCOCC4)cc32)cccc1C(F)(F)F | 12.2% (inactive) | –
CC(C)(C)OC(=O)Nc1ccc(-c2cc(C(=O)NCCCCCCC(=O)NO)no2)cc1 | – | 18.5 µM (active)
CC(C)c1cc(C(=O)N2Cc3ccc(CN4CCN(C)CC4)cc3C2)c(O)cc1O | – | 16.5 µM (active)
Cc1ccc(NC(=O)C2(c3ccc4c(c3)OC(F)(F)O4)CC2)nc1-c1cccc(C(=O)O)c1 | – | 10.4 µM (active)
CC(C)(C)c1cnc(CSc2cnc(NC(=O)C3CCNCC3)s2)o1 | – | 0.369 µM (active)
CC1=C(CO)C(=O)O[C@@H]([C@@H](C)[C@H]2CC[C@H]3[C@@H]4C[C@H]5O[C@]56[C@@H](O)C=CC(=O)[C@]6(C)[C@@H]4CC[C@]23C)C1 | – | 10.4 µM (active)
COc1cc2nccc(Oc3ccc(NC(=O)C4(C(=O)Nc5ccc(F)cc5)CC4)cc3)c2cc1OC | -20.9% (inactive) | –
Cc1cc(Nc2ncnc3ccc(-c4ccc(CNCCS(C)(=O)=O)o4)cc23)ccc1Oc1ccn2ncnc2c1 | -4.02% (inactive) | –
COc1cc2c(Oc3ccc(NC(=O)C4(C(=O)Nc5ccc(F)cc5)CC4)cc3F)ccnc2cc1OCCCN1CCOCC1 | – | 13.1 µM (active)
O=C(C=Cc1cccnc1)NCCCCC1CCN(C(=O)c2ccccc2)CC1 | 3.96% (inactive) | –
CCS(=O)(=O)c1cccc(-c2cc(C(=O)NC3CCN(C)CC3)c(C)c3[nH]c4ncc(C)cc4c23)c1 | – | 4.65 µM (active)
CC(C)(C)NC(=O)[C@H]1CN(Cc2cccnc2)CCN1C[C@@H](O)C[C@@H](Cc1ccccc1)C(=O)N[C@H]1c2ccccc2C[C@H]1O | -9.62% (inactive) | –
Cc1c(C)n(Cc2ccc(-c3ccccc3C(=O)O)cc2)c2ccc(C(=O)N[C@@H](C)c3ccc([N+](=O)[O-])cc3)cc12 | -2.83% (inactive) | –
CC[C@@]1(O)C(=O)OCc2c1cc1n(c2=O)Cc2cc3cc(O)ccc3nc2-1 | – | 0.827 µM (active)
COc1ccc(-n2nc(C(N)=O)c3c2C(=O)N(c2ccc(N4CCCCC4=O)cc2)CC3)cc1 | -4.6% (inactive) | –
COc1cccc2nc(-c3cccs3)nc(NN3C(=O)C=C(C)C3=O)c12 | – | 10.4 µM (active)
CC(C)[C@H](C(=O)Nc1ccc(C(=O)NO)cc1)c1ccccc1 | – | 9.27 µM (active)
